Experimental data: PubChem BioAssay AID1030 (National Center for Advancing Translational Sciences (NCATS), 2008)
Values joined by “and” are separate entries in the source; they are usually repeats but may differ in a detail not shown here. Equal entries are not always repeated. Screen size: about 220,000 compounds; about 16,000 (7.3%) were called active. Another 25% or so got no clear call; they are omitted. The call rests on the fitted dose curve; in most records, active means well fitted inhibition curve with a large enough effect (not every such curve was filed as active); inconclusive means small, poorly fitted or top-dose-only effect, or another doubt; inactive means no such curve, though single readings can be large or run the other way. The entries come from a sample that favours actives as a whole. Entries that show only a call come without a potency. A structure can be active in one record and inactive in another.

These compounds were tested against Aldehyde dehydrogenase 1A1 (Homo sapiens) (UniProt P00352) (assay: qHTS Assay for Inhibitors of Aldehyde Dehydrogenase 1 (ALDH1A1)). Conditions: Purified ALDH1A1, NADH fluorescence, propionaldehyde substrate; series mostly up to 75.3 µM.
Chain of Aldehyde dehydrogenase 1A1 (Homo sapiens) (P00352 whole entry, looked up): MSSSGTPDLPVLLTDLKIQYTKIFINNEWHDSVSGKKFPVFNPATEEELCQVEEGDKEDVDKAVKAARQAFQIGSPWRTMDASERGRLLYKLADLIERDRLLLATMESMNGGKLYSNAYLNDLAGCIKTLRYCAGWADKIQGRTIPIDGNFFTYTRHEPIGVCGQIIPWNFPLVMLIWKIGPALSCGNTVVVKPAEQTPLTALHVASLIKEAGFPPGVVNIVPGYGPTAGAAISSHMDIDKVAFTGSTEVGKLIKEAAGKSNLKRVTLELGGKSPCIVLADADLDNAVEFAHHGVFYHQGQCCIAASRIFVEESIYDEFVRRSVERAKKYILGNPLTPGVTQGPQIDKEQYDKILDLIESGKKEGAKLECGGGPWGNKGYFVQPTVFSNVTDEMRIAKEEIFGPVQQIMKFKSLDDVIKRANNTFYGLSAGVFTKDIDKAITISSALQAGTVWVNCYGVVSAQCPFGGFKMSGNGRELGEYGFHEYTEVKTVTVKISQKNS
Potency means the concentration at half of the fitted maximal effect.

Compound	Potency	activity, negative = inhibition
C/C(=C\C=C/[C@@H](C)C(=O)O)[C@H]1CN[C@H](C(=O)O)[C@@H]1CC(=O)O	inactive	–
CCCCC/C=C\C/C=C\C/C=C\C=C\[C@H](CCCC(=O)O)OO	inactive	–
OC(CNC1CCCCC1)c1ccccc1 (centres undefined)	inactive	–
N#CC1=C(N)Oc2c(c(=O)oc3ccccc23)C1c1ccccc1OC(=O)c1cccs1 (centres undefined)	inactive	–
CN(C)C1C(=O)C(C(N)=O)=C(O)[C@@]2(O)C(=O)C3=C(O)c4c(O)cccc4[C@@](C)(O)C3C[C@@H]12 (some centres undefined)	inactive	–
BrC1C(Br)C(Br)C(Br)C(Br)C1Br (centres undefined)	20 µM (active)	–
CC(=O)c1c(O)c(C)c(O)c(Cc2c(O)c3c(c(C(=O)/C=C/c4ccccc4)c2O)OC(C)(C)C=C3)c1O	17.8 µM (active) and 14.1 µM (active)	–
CCCCC/C=C\C/C=C\C/C=C\CCCCCCC(=O)NCCO	inactive	–
OC1/C(=C/c2ccc(C(F)(F)F)cc2)N2CCC1CC2 (centres undefined)	inactive	–
C=CCN1CCC23c4c5ccc(O)c4O[C@H]2C(=O)CC[C@@]3(O)C1C5 (some centres undefined)	inactive	–
C=CCSSCC=C	6.31 µM (active)	–
C[C@@]12CC[C@H]3[C@@H](CC[C@]4(O)C[C@H](O)CC[C@@]34C=O)[C@]1(O)CC[C@@H]2C1=CC(=O)OC1	inactive	–
ClC(Cl)=C(Cl)C(Cl)=C(Cl)Cl	inactive	–
ClCCBr	inactive	–
O=NO	inactive and 11.2 µM (active)	–
COP(=O)(OC)C(NC(=O)c1ccc(C)cc1)C(Cl)(Cl)Cl (centres undefined)	inactive	–
CN1CCN(C(=O)O[C@@H]2c3nccnc3C(=O)N2c2ccc(Cl)cn2)CC1	inactive	–
CCN1C[C@@]2(COC)CC[C@H](OC)[C@]34[C@@H]1[C@]1(OCO[C@@]15C[C@@H](OC)C1C[C@H]3[C@H]5[C@@H]1OC)[C@H](O)[C@@H]24	inactive	–
COc1ccc(CCn2c(O)c(C=NC3CC3)c(=O)[nH]c2=O)cc1OC	inactive	–
CC(=O)O[C@H]1CC[C@@]2(C)[C@@H](CC[C@H]3[C@H]2CC(=O)[C@]2(C)[C@@H]3C[C@@H](N3CC3)[C@H]2C(C)=O)C1	–	6.14% [at 13.5 µM] (inactive)
CC(=O)c1c(O)c(C)c(O)c(Cc2c(O)c3c(c(C(=O)/C=C\c4ccccc4)c2O)OC(C)(C)C=C3)c1O	22.4 µM (active)	–
CN(C)c1ccc(/C=C2\CC3C4CC=C5CC(O)CCC5(C)C4CCC3(C)C2=O)cc1 (centres undefined)	inactive	–
CNC(=O)N(C)c1nnc(C(C)(C)C)s1	inactive	–
O=c1[nH]c(=O)n(-c2ccccc2)c(O)c1C=NC12CN3CN(CN(C3)C1)C2	inactive	–
COP(=O)(NS(=O)(=O)c1ccccc1)OC	inactive	–

Compound	Potency	activity, negative = inhibition
O=C(O)C1C2CCC(O2)C1C(=O)O (centres undefined)	inactive	–
CCC/C(=N\O)c1c[nH]c2ccccc12	inactive	–
c1ccc(C2NCc3ccccc3-n3cccc32)cc1 (centres undefined)	inactive	–
Cc1ccc(NN=C2C(=O)OC(C)(C)OC2=O)c(C)c1	10 µM (active)	–
C[C@@]12CC[C@H](O)C[C@@H]1CC[C@@H]1[C@@H]2CC[C@@]2(C)[C@@H](C3=CC(=O)OC3)[C@H](O)C[C@]12O	–	23.8% [at 13.5 µM] (inactive)
CCOC(=O)CC1=C(C(=O)OCC)C2(C(=O)N1)C(C(=O)OC)=C(N)Oc1ccccc12 (centres undefined)	inactive	–
Cc1cc(-c2ccc(N)c(C)c2)ccc1N	28.2 µM (active)	–
CC(Cc1cccs1)NCc1ccc(Cl)cc1 (centres undefined)	inactive	–
CC12CN3CC(C)(CN(C1)C3c1cccs1)C2 (centres undefined)	inactive	–
c1ccc(CN2CC[C@@]3(CCCNC3)C2)cc1	inactive	–
CC(C)(c1ccc(OC[C@@H]2CO2)cc1)c1ccc(OC[C@H]2CO2)cc1	inactive	–
COC(=O)CN1C(=O)C2(C(C(=O)OC)=C(N)Oc3ccccc32)C2=C1CC(C)(C)CC2=O (centres undefined)	1 µM (active)	–
CC(C(=O)Nc1ccc(Cl)cc1Cl)N1CC=C(c2ccccc2)CC1 (centres undefined)	inactive	–
O=C(COC(=O)Cc1ccccc1)Nc1ccc(F)cc1	inactive	–
COC1=C[C@]23CCCN2CCc2cc4c(cc2[C@@H]3[C@@H]1O)OCO4	inactive	–
CCOC(=O)C1=C(C)OC(N)=C(C(=O)OC)C12C(=O)Nc1ccc(Br)cc12 (centres undefined)	inactive	–
O=C1NC(=O)N(c2ccc(F)cc2)C(=O)/C1=C/c1ccc2c(c1)CCCN2Cc1ccccc1	0.158 µM (active)	–
CC(C)CC(C)Nc1ccc(Nc2ccccc2)cc1 (centres undefined)	14.1 µM (active)	–
CCCCC/C=C\C/C=C\C/C=C\C/C=C\CCCCCC(=O)NCCO	inactive and 14.1 µM (active)	–
CC(C)(Cc1c[nH]c2ccc(Cl)cc12)NCCOc1ccccc1OCC1CC1	inactive	–
OC(Cn1c2ccccc2c2ccccc21)C[n+]1ccccc1 (centres undefined)	inactive	–
CN(C)C(=O)Oc1cc(=O)n2c3c(cccc13)CCC2	inactive	–
COc1cc(-n2c(=S)[nH]c3ccc(C)cc3c2=O)c(Cl)cc1Cl	inactive	–
CC(C)(O)c1[se]c2ccccc2c1I	inactive	–
CCOc1ccc(C2SCC(=O)Nc3c2c(C)nn3C2CCOC(C)(C)C2)cc1 (centres undefined)	inactive	–

Compound	Potency	activity, negative = inhibition
CC(=O)Cc1ccc(OC(C)C)cc1	inactive	–
Cc1cc(C)cc(NC(=S)NC2CC3CCCC(C2)N3Cc2cccs2)c1 (centres undefined)	inactive	–
C=CCN1CCC2(C)c3cc(O)ccc3CC1[C@@H]2C (some centres undefined)	inactive	–
O=C(O)CCn1cc(C=C2C(=O)NC(=S)NC2=O)c(-c2cccc(Br)c2)n1	10 µM (active)	–
COc1ccc(C(=O)C2CCCN(Cc3ccc(C)s3)C2)cc1OC (centres undefined)	inactive	–
CCN1C[C@]2(COC)C(O)C[C@H](OC)[C@@]34C5C[C@]6(O)C(OC)C(O)[C@](OC(C)=O)(C5C6OC(=O)c5ccccc5)C(C(OC)C23)C14 (some centres undefined)	inactive	–
Cc1ccsc1C(=O)C1CCCN(Cc2ccc(O)cc2)C1 (centres undefined)	inactive	–
CC(=O)CC(C)C	12.6 µM (active)	–
CCN(CC)C(=O)c1ccc(NC(=O)c2cc(-n3cnnc3)ccc2Cl)cc1	25.1 µM (active)	–
Cc1nc2nc(C)c(CCC(=O)N3CCC4(CC3)OCCO4)c(C)n2n1	inactive	–
O=C1NC(=O)C(CCc2ccccn2)(Cc2cccc(Cl)c2Cl)C(=O)N1c1ccc(Br)cc1 (centres undefined)	inactive	–
CC(C)(C)CC(=O)Nc1nnc(SCC(=O)NCc2cccs2)s1	17.8 µM (active)	–
O=C(CCN1CCCCC1)NCC(=O)Nc1ccc(Br)cc1C(=O)c1ccccc1	inactive	–
COc1cc(C(=S)N2CCOCC2)ccc1O	18.9 µM (active)	–
O=C(CN1CCCC1=O)NCCc1ccccc1	inactive	–
CCCOC(=O)C1C2c3ccccc3C(c3ccccc32)C1C(=O)O (centres undefined)	inactive	–
O=C(OCC(=O)c1cccs1)C1=COCCO1	14.1 µM (active)	–
Fc1ccc(C(OCCN2CCN(C/C=C\c3ccccc3)CC2)c2ccc(F)cc2)cc1	inactive	–
Cc1cccc(N2C(=O)NC(=O)/C(=C\c3cnn(-c4ccccc4)c3)C2=O)c1	7.08 µM (active)	–
CCCCN1C2CCC1CC(OC(c1ccc(F)cc1)c1ccc(F)cc1)C2 (centres undefined)	inactive	–
CO[C@@H]1C[C@@H](C[C@H]2CC[C@H](C)[C@@H]([C@@H](C)C(=O)O)O2)O[C@]2(O[C@](C)([C@H]3CC[C@@](C)(C4OC([C@H]5O[C@@](O)(CO)[C@H](C)C[C@@H]5C)C[C@@H]4C)O3)C[C@H]2C)[C@@H]1C (some centres undefined)	inactive	–
N[C@H](Cc1o[nH]c(=O)c1Cl)C(=O)O	inactive	–
CC(=O)NC(=O)NC(C)Cc1ccccc1 (centres undefined)	inactive	–
CN1[C@@H]2CC[C@H]1CC(OC(=O)c1cc(Cl)cc(Cl)c1)C2 (some centres undefined)	inactive	–
CC[N+]1(C)CCCC(OC(=O)C(O)(c2ccccc2)c2ccccc2)C1 (centres undefined)	inactive	–

Compound	Potency	activity, negative = inhibition
CCCn1c(C(=O)c2ccccc2OC)nc2ccccc21	inactive	–
CCCCC(=O)N/N=C/c1c(O)n(CC)c(=S)n(CC)c1=O	inactive	–
O=c1[nH]c(=O)n(Cc2ccccc2)c(O)c1/C=N/Nc1c(F)c(F)c(F)c(F)c1F	inactive	–
N#Cc1ccc(Cn2cc(C(=O)c3ccco3)c3ccccc32)cc1	inactive	–
O=C1C2(Cl)C3(Cl)C4(Cl)C(Cl)(Cl)C5(Cl)C3(Cl)C1(Cl)C5(Cl)C24Cl (centres undefined)	inactive	–
CN(C)c1nc(N(C)C)nc(N(C#N)CCCl)n1	6.31 µM (active)	–
COC1=C[C@@H]2[C@@H]3Cc4ccc(OC)c(O)c4[C@]2(CCN3C)CC1=O	inactive	–
COc1ccc2c3c1O[C@H]1C[C@@H](O)C=C[C@@]31CCN(C)C2	inactive	–
CC1=CC(=O)C2=C(C)C[C@H](O)[C@H]3[C@H](C)C(=O)O[C@@H]3C12 (some centres undefined)	inactive	–
CCCC[N+]1(C)C2CC(OC(=O)C(CO)c3ccccc3)CC1C1OC12 (centres undefined)	inactive	–
CN1C2CC3CC1C(O3)C2O (centres undefined)	inactive	–
CCNc1nc2[nH]c(=O)c3c(c2s1)OC(N)=C(C#N)C3c1cccs1 (centres undefined)	inactive	–
NC[C@H](O)c1ccc(O)cc1	inactive	–
O=C(CSC1c2ccccc2-c2ccccc21)N/N=C/c1ccccc1	inactive	–
N[C@H](C(=O)O)c1cc(=O)[nH]o1	inactive	–
NCC(O)c1ccc(O)cc1 (centres undefined)	inactive	–
O=C(NCC(c1cccnc1)N1CCN(c2ccccc2)CC1)Oc1ccccc1 (centres undefined)	inactive	–
CN(C)P(=S)(Nc1ccccc1)C(Cl)(Cl)Cl (centres undefined)	inactive	–
CCOC(=O)C(O)(c1ccc(N=Cc2ccccc2O)c(C)c1)C(F)(F)F (centres undefined)	inactive	–
C[C@H]1CC[C@@]2(NC1)O[C@@H]1C[C@H]3[C@@H]4CC=C5C[C@@H](O)CC[C@]5(C)[C@@H]4CC[C@]3(C)[C@@H]1[C@@H]2C	inactive	–
CC1CCCCN1Cc1cccnc1 (centres undefined)	inactive	–
COC(=O)N(c1ccc(OC)cc1)P1(=S)OCCC(C)O1 (centres undefined)	2.24 µM (active)	–
Cc1ccc(-c2cc(C(=O)N3CCC4(CC3)OCCO4)no2)cc1	inactive	–
COC1CC(OC2CC[C@@]3(C=O)C4CC[C@]5(C)C(C6=CC(=O)OC6)CC[C@@]5(O)C4CC[C@]3(O)C2)OC(C)C1O (some centres undefined)	inactive	–
